This is an account of results in PubChem BioAssay (NCATS).

Records with an inconclusive call do not appear. A call without a number means that no potency is given here. Values without a mark were called inactive. The source made the active and inactive calls. The call rests on the fitted dose curve; in most records, active means well fitted inhibition curve with a large enough effect; inconclusive means small, poorly fitted or top-dose-only effect; inactive means flat fitted curve, though single readings scatter.

Chain of Glutathione peroxidase 1 (Homo sapiens) (P07203 whole entry, looked up): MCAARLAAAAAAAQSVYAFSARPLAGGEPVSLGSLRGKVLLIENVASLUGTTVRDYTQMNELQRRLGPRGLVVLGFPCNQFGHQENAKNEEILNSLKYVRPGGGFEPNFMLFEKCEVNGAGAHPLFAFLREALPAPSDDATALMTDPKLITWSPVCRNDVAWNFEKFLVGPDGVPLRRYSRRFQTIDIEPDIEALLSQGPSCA

This experiment concerns the target Glutathione peroxidase 1 (Homo sapiens) (UniProt P07203). As to the kind of experiment: Primary qHTS Assay for Inhibitors of Recombinant Selenoprotein Glutathione Peroxidase 1 (GPX1) (AID 1845191). Further: nearly all actives have a fitted effect of over 65% in size. The following applies: recombinant GPX1, GR-coupled NADPH fluorescence, 15 min; series mostly up to 48.8 µM; activity, negative = inhibition: at the top concentration. The method, boiled down:
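GPX1 10 nM, GR 100 nM, GSH 1 mM, NADPH 0.5 mM, CHP 0.5 mM (final). 30-min cpd preincubation, RT. Ex340/Em450 read t=0, t=15 min.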
For orientation: In qHTS, concentration-response curves come from the screen itself.
`COc1ccc(C(=O)c2c(C)n(CCN3CCOCC3)c3ccccc23)cc1`: the result was inactive.

As to `c1ccc2c(c1)OCC(C1=NCCN1)O2` (centres undefined), the “activity, negative = inhibition” value is -27.7%.

As to `COc1ccc(C(CN(C)C)C2(O)CCCCC2)cc1` (centres undefined), the Potency result was “inactive”.

Take `CC(=O)[C@H]1CC[C@H]2[C@@H]3CC[C@H]4C[C@](C)(O)CC[C@]4(C)[C@H]3CC[C@]12C`: the outcome was inactive.

For `Cc1ncc(CNC(=O)N(CCCl)N=O)c(N)n1`, the Potency entry was “inactive”.

Take `O=c1[nH]c2ccccc2n1C1CCN(CCCC(c2ccc(F)cc2)c2ccc(F)cc2)CC1`: the Potency result is “inactive”.

For `CCCN1CCC[C@@H]2Cc3[nH]ncc3C[C@H]21`, the Potency result was “inactive”.

For the compound `CC(CCc1ccccc1)NC(C)C(O)c1ccc(O)cc1` (centres undefined), the Potency result is “inactive”.

On to `Nc1ccncc1`, for which the Potency result was “inactive”.

With `CCCC1CCCCN1` (centres undefined), the outcome was inactive.

As to `Cc1sc2c(c1C)C(c1ccc(Cl)cc1)=N[C@@H](CC(=O)OC(C)(C)C)c1nnc(C)n1-2`, the Potency entry is “inactive”.

On to `Cn1c(CCCC(=O)O)nc2cc(N(CCCl)CCCl)ccc21`, for which the Potency entry was “inactive”.

On to `NCC(CC(=O)O)c1ccc(Cl)cc1` (centres undefined), for which the Potency result is “inactive”.

Take `CC(=O)[C@H]1CC[C@H]2[C@@H]3CC[C@H]4C[C@H](O)CC[C@]4(C)[C@H]3C(=O)C[C@]12C`: the “activity, negative = inhibition” value was 4.78%.

As for `O=C(O)C(=O)c1cn(Cc2ccccc2)c2ccc(-c3ccc(OC(F)(F)F)cc3)cc12`, the result was inactive.

For the compound `N[C@@H]1C[C@H]1c1ccccc1`, the Potency entry was “inactive”.

Consider `CC(O)(CS(=O)(=O)c1ccc(F)cc1)C(=O)Nc1ccc(C#N)c(C(F)(F)F)c1` (centres undefined), for which the outcome was inactive.

For `CC(C)=CC1C(C(=O)OCc2cccc(Oc3ccccc3)c2)C1(C)C` (centres undefined), the “activity, negative = inhibition” value was -1.29%.

Regarding `CN1C[C@H](CNC(=O)OCc2ccccc2)C[C@@H]2c3cccc4c3c(cn4C)C[C@H]21`, the “activity, negative = inhibition” value is -13.5%.
